Hits are enriched below; roughly 2.4% of the tested compounds scored in any of these assays.
D2 PAM-1 = HTS Assay for Positive Allosteric Modulators of the Human D2 Dopamine Receptor: Primary Screen for Potentiators; D(2) dopamine receptor (Homo sapiens), P14416; HEK293 T-REx D2, calcium flux, EC20 dopamine potentiation; potentiation, % at 10 µM; hit rate 0.34% among 340,000;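 active = potentiation over 3 SD above the plate norm, cut at about 30% in these data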
Target sequence (P14416 whole entry, looked up): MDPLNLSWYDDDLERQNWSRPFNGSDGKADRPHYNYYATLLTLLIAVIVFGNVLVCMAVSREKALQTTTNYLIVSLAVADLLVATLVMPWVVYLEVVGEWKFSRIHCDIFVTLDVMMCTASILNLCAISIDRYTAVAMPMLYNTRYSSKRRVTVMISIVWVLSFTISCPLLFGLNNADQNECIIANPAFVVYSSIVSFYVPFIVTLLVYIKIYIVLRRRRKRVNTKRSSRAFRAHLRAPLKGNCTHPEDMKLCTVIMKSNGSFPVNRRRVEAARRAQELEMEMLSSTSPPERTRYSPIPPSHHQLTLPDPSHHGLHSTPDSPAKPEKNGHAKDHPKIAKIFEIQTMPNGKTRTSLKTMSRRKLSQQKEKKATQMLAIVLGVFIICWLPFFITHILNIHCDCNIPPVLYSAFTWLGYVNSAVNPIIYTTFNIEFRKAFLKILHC
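Calcium flux readout, no-wash dye, 1 read/s. Inducible HEK293 Trex D2 line, overnight 30 C. Compound alone 180 s (agonist flags), then EC20 dopamine, another 180 s to score potentiation.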
D2 ag-1 = HTS Assay for Allosteric Agonists of the Human D2 Dopamine Receptor: Primary Screen for Agonists | hit rate 0.53% among 340,000 | D(2) dopamine receptor (Homo sapiens), P14416 | HEK293 T-REx D2 cells, calcium flux agonist mode | activation, % at 2 µM;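 active = activation over 3 SD above normal in the single-dose calcium agonist read, cut at about 30% in these data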
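Tetracycline-induced HEK293 Trex cells with D2 receptor force-coupled to calcium signaling, plated overnight at 30 C and loaded with no-wash calcium dye. Calcium flux read kinetically for 180 s after compound addition; responses flag agonists.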
D2 antag = HTS Assay for Allosteric Antagonists of the Human D2 Dopamine Receptor: Primary Screen for Antagonists; HEK293 TREx D2 cells, calcium flux, dopamine EC80; inhibition, % at 10 µM; D(2) dopamine receptor (Homo sapiens), P14416; hit rate 2% among 340,000; AID 485344, 2010; in the data active = inhibition above about 30%; inactive = below that, where a call was filed
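Tetracycline-induced HEK293 TREx cells expressing D2 receptor forced-coupled to calcium signalling, loaded with no-wash calcium dye. Compounds added and calcium flux read 180 s, then dopamine added at EC80 and read a further 180 s.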
D2 ag-2 = Beta-Arrestin HTS for Positive Allosteric Modulators of the Human D2 Dopamine Receptor: Agonists | DiscoveRx PathHunter D2 beta-arrestin, luminescence, 90 min; 100% = 57 uM dopamine signal | AID 624465, 2012 | D(2) dopamine receptor (Homo sapiens), P14416 | hit rate 0.084% among 360,000 | activation, % (test concentration not listed); in the data active = activation above about 40%; inconclusive = between about 15% and that limit
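DiscoveRx PathHunter D2 beta-arrestin cells (2,100/well) attached overnight, then compound-stimulated 90 min at 37 C in HBSS/10 mM HEPES/0.1% Tween-20 buffer; beta-galactosidase complementation read by luminescence after 1 h at ambient temperature. Dopamine 57 uM final (EC100) as control.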
D2 PAM-2 = Beta-Arrestin HTS for Positive Allosteric Modulators of the Human D2 Dopamine Receptor: Potentiators. hit rate 0.23% among 360,000. potentiation, % (concentration not given with the values). DiscoveRx D2 beta-arrestin cells, luminescence, 90 min; 100% = 57 uM dopamine signal; in the data active = potentiation above about 50%; inconclusive = mostly about 30% to 49%
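PathHunter D2 cells, attached overnight at 37 deg C, received compound in DMSO plus dopamine at EC20 (50 nM final) for 90 min at 37 deg C. Beta-arrestin recruitment was read as luminescence after 1 h with detection reagent at ambient temperature.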
A number is an active result.

`CCC(=O)Nc1nnc(S(=O)(=O)N(C)Cc2ccc(Cl)cc2)s1` gave D2 PAM-1 inactive and D2 ag-1 inactive.
For CCCc1cc(=O)oc2c3c(cc(OCC(=O)N[C@@H](C)C(=O)O)c12)OC(C)(C)CC3 the results were D2 PAM-1 inactive, D2 ag-1 inactive, D2 antag 33, D2 ag-2 inactive and D2 PAM-2 inactive.
CCOC(=O)c1cccc(NC(=O)c2cn(-c3cccc(OC)c3)c(=O)c3ccccc23)c1 was read as D2 PAM-1 inactive and D2 ag-1 inactive.
Screening COc1ccccc1/C=C/C(=O)NCCC1=CCCCC1 returned D2 PAM-1 inactive, D2 ag-1 inactive, D2 antag 35.4, D2 ag-2 inactive and D2 PAM-2 inactive.
For CCCCN(C(=O)Cc1cccc(F)c1)c1c(N)n(CCC)c(=O)[nH]c1=O the results were D2 PAM-1 inactive, D2 ag-1 inactive, D2 antag 37, D2 ag-2 inactive and D2 PAM-2 inactive.
CCC(=O)Nc1cccc(NC(=O)c2ccccc2Cl)c1 was read as D2 ag-1 inactive, D2 antag inactive, D2 ag-2 inactive and D2 PAM-2 inactive.
Screening Cc1cccc(C)c1NC(=O)N1C2CCCC1CC(NC(=O)C(C)(C)C)C2 (stereo not given) returned D2 PAM-1 inactive, D2 ag-1 inactive, D2 antag 37.5, D2 ag-2 inactive and D2 PAM-2 inactive.
`Cc1nc2c(c(SCC(=O)Nc3ccccc3C(F)(F)F)n1)CCC2` gave D2 PAM-1 inactive.
N#C/C(=C\c1ccc(-c2ccc(F)cc2)o1)C(=O)Nc1nc(-c2cccs2)cs1 was read as D2 PAM-1 inactive, D2 ag-1 inactive, D2 antag inactive, D2 ag-2 inactive and D2 PAM-2 inactive.
`CCN(CC)S(=O)(=O)c1ccc(C)c(C)c1` gave D2 PAM-1 inactive, D2 ag-1 inactive, D2 antag inactive, D2 ag-2 inactive and D2 PAM-2 inactive.
`COc1ccc(N(C)C(=O)c2cn(C3CCCCC3)c(=O)c3c2c2ccccc2n3C)cc1` gave D2 PAM-1 inactive and D2 ag-1 inactive.
Screening COc1ccc(/C=C/C(=O)OCC(=O)c2ccc[nH]2)cc1 returned D2 PAM-1 inactive, D2 ag-1 inactive, D2 antag 38.1, D2 ag-2 inactive and D2 PAM-2 inactive.
Screening CCN(CC(=O)Nc1c(F)cccc1F)C(=O)/C=C/c1cn(Cc2ccccc2)nc1-c1cccnc1 returned D2 PAM-1 inactive, D2 ag-1 inactive, D2 antag 32, D2 ag-2 inactive and D2 PAM-2 inactive.
COc1cccc(NC(=O)/C=C/c2ccc(S(=O)(=O)N3CCOCC3)cc2)c1 was read as D2 PAM-1 inactive, D2 ag-1 inactive, D2 antag 47, D2 ag-2 inactive and D2 PAM-2 inactive.
Screening COc1ccc(CN(C)C(=O)CNC(=O)c2cccs2)c(OC)c1 returned D2 PAM-1 inactive, D2 ag-1 inactive, D2 antag inactive, D2 ag-2 inactive and D2 PAM-2 inactive.
Screening Cc1ccc(C)n1-c1nnc(N2CCCC(C(=O)NCc3ccccc3)C2)s1 (stereo not given) returned D2 PAM-1 inactive and D2 ag-1 inactive.
Screening CCOC(=O)C1=C(CS(=O)(=O)c2ccc(C)c(C)c2)NC(=O)NC1c1ccccc1OCC (stereo not given) returned D2 PAM-1 inactive.
Screening COc1cc(/C=C(/C(=O)O)c2ccc(-c3ccccc3)cc2)cc(OC)c1OC returned D2 PAM-1 30.4, D2 ag-1 inactive, D2 antag inactive, D2 ag-2 inactive and D2 PAM-2 inactive.
CCc1nnc(NC(=O)CN2C(=O)/C(=C/c3cc(OC)c(OC)c(OC)c3)SC2=S)s1 was read as D2 PAM-1 30.8, D2 ag-1 inactive, D2 antag inactive, D2 ag-2 inactive and D2 PAM-2 inactive.
COCCn1c(=S)[nH]c2cc(C(=O)NC(C)C)ccc2c1=O was read as D2 PAM-1 inactive, D2 ag-1 inactive, D2 antag inactive, D2 ag-2 inactive and D2 PAM-2 inactive.
`COc1cccc(-c2nc3ccccc3s2)c1O` gave D2 PAM-1 inactive, D2 ag-1 inactive, D2 antag inactive, D2 ag-2 inactive and D2 PAM-2 inactive.
`O=C(CN1C(=O)S/C(=C\c2cccs2)C1=O)Nc1ccc(C(=O)O)c(O)c1` gave D2 PAM-1 inactive, D2 ag-1 inactive, D2 antag 40, D2 ag-2 inactive and D2 PAM-2 inactive.
Screening COC(=O)C1=C(C(=O)OC)N2C=CC=CC2(C)C(C(=O)OC)=C1C(=O)OC (stereo not given) returned D2 PAM-1 inactive, D2 ag-1 inactive, D2 antag 32, D2 ag-2 inactive and D2 PAM-2 inactive.
For O=C(O)CCc1ccc(-c2ccc(Cl)cc2)n1CC(=O)Nc1ccccc1 the results were D2 PAM-1 36, D2 ag-1 inactive, D2 antag inactive, D2 ag-2 inactive and D2 PAM-2 inactive.
Screening O=c1oc2c(CN3CCOCC3)c(O)ccc2c2c1CCC2 returned D2 PAM-1 inactive, D2 ag-1 inactive, D2 antag inactive, D2 ag-2 inactive and D2 PAM-2 inactive.
Screening COc1ccc(-c2ccc(NS(=O)(=O)c3ccc(C(C)=O)cc3)cc2)nn1 returned D2 PAM-1 inactive.
For Cc1cc(C)cc(N=c2c([N+](=O)[O-])nn(-c3ccc4c(c3)OCCO4)n2O)c1 the results were D2 PAM-1 inactive, D2 ag-1 inactive, D2 antag inactive, D2 ag-2 inactive and D2 PAM-2 inactive.
Cc1ccccc1NC(=O)CSc1nnc(COc2ccc(Cl)cc2)o1 was read as D2 PAM-1 inactive and D2 ag-1 inactive.
c1ccc(Cc2nnc3n2CCCCC3)cc1 was read as D2 PAM-1 inactive, D2 ag-1 inactive, D2 antag inactive, D2 ag-2 inactive and D2 PAM-2 inactive.
COCCn1c(-c2ccc(NC(C)=O)cc2)nc2c1c(=O)[nH]c(=O)n2CC(C)C was read as D2 PAM-1 inactive, D2 ag-1 inactive, D2 antag 31, D2 ag-2 inactive and D2 PAM-2 inactive.
`Cc1cc2nnc(SCC(=O)N3CCCCC3)n2c(N)n1` gave D2 PAM-1 inactive, D2 ag-1 inactive, D2 antag inactive, D2 ag-2 inactive and D2 PAM-2 inactive.
